The values that follow come from PubChem BioAssay (Tox21).

A short description of assay [1]: A CellTox Green Cytotoxicity Assay to monitor cytotoxicity in HepG2 cells - 8 hour (AID 1224890). Further: nearly all actives have a fitted effect of over 45% in size. Further: potency means the concentration at half of the fitted maximal effect. The method, boiled down: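 First, HepG2 cells (600/well) mixed with reagent were plated; second, after 5 h at 37 C they received compounds via pintool; third, fluorescence was measured at 0 h through 40 h at 8 h intervals.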
The nature of assay [2]: qHTS assay to identify small molecule antagonists of the estrogen receptor alpha (ER-alpha) signaling pathway using the BG1 cell line in the presence of 0.1 nM 17-beta-estradiol - cell viability counter screen (AID 1259241). Further: nearly all actives have a fitted effect of over 40% in size. The method, boiled down:
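VM7Luc4E2, 4,000 cells/well, phenol red-free medium + 10% charcoal-stripped FBS; 24 hr plating; cpd + 0.1 nM E2 final, 22 hr 37C/5% CO2; CellTiter-Fluor 30 min, fluorescence.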
(In general: qHTS replaces the single test concentration by a dilution series.)

Assay [3] in a line: qHTS assay to identify small molecule antagonists of the androgen receptor (AR) signaling pathway using the MDA cell line in the presence of 0.5 nM R1881 - cell viability counter screen (AID 1259242). Further: nearly all actives have a fitted effect of over 45% in size. The method, boiled down:
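qHTS format. MDA-kb2 (MMTV-luc, AR/GR responsive) + cpd + 0.5 nM R1881 final, 16 hr 37C/0% CO2 → CellTiter-Fluor 30 min → fluorescence intensity.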

Assay [4] is described as follows: qHTS assay to identify small molecule HDAC inhibitors (AID 1259364). Further: potency means the concentration at half of the fitted maximal effect.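 Further: wild-type HCT-116 cells with endogenous class I/II HDAC activity; nearly all actives have a fitted effect of over 45% in size.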 Put shortly: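 Quantitative high-throughput format: overnight-seeded HCT-116 cells got compounds for 2 hr at 37C; HDAC-Glo I/II reagent added, 30 min RT, luminescence measured.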
Assay [5] is described as follows: qHTS assay to identify small molecule HDAC inhibitors - cell viability counter screen (AID 1259365). Further: series mostly up to about 92 µM; nearly all actives have a fitted effect of over 50% in size. The method, boiled down:
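Luminescence from CellTiter-Glo, developed 30min at room temperature, reports viability of wild-type HCT-116 cells treated 2hr with compounds at 37 C and 5% CO2 after overnight plating.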

Assay [6] can be described thus: qHTS assay to identify small molecule antagonists of the sonic hedgehog signaling (Shh) pathway - cell viability counter screen (AID 1259367). Further: nearly all actives have a fitted effect of over 55% in size. Further: potency means the concentration at half of the fitted maximal effect. Put shortly:
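Viability was read by CellTiter-Fluor fluorescence in the same wells, reagent added 23 hr into compound treatment and incubated 1 hr at 37C. The 3T3 Gli1-Luc reporter cells (2,000/well) received conditioned medium after compound and ran 24 hr.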

A short description of assay [7]: qHTS assay to identify small molecule agonists of the sonic hedgehog signaling (Shh) pathway (AID 1259368; calls by dose curve;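 further: NIH/3T3-derived 3T3Gli1-Luc cells carrying a stable Gli1-driven firefly luciferase reporter; series mostly up to about 92 µM; nearly all actives have a fitted effect of over 15% in size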). Put shortly:
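Quantitative high-throughput format using a Gli1-driven firefly luciferase reporter line derived from NIH/3T3 cells. After a 24 hr compound treatment at 37 C and 5% CO2, luminescence reported Gli1 response element activity.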

Assay [8] is described as follows: qHTS assay to identify small molecule antagonists of the sonic hedgehog signaling (Shh) pathway (AID 1259369; calls by dose curve; further: nearly all actives have a fitted effect of over 45% in size; further: potency means the concentration at half of the fitted maximal effect). The method, boiled down: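 Stable Gli1-Luc reporter NIH/3T3 clone; quantitative HTS in stimulated mode with conditioned medium. Luminescence measured after 24hr compound treatment at 37 C.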
The target in assay [9] is Estrogen receptor beta (Homo sapiens) (UniProt Q92731). Briefly: qHTS assay to identify small molecule agonists of the estrogen receptor beta (ER-beta) signaling pathway (AID 1259377; active means well fitted activation curve with a large enough effect in the signal ratio in the repeat runs, not every such curve was filed as active; the % refers to the signal ratio). Put shortly: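 HEK293T ER-beta-UAS-bla; 2% charcoal-stripped FBS; cells pre-incubated 6 hr, compound 16 hr, 37C/5% CO2; LiveBLAzer B/G FRET substrate 2 h RT; fluorescence intensity read.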
Sequence of Estrogen receptor beta (Homo sapiens) (Q92731 whole entry, looked up): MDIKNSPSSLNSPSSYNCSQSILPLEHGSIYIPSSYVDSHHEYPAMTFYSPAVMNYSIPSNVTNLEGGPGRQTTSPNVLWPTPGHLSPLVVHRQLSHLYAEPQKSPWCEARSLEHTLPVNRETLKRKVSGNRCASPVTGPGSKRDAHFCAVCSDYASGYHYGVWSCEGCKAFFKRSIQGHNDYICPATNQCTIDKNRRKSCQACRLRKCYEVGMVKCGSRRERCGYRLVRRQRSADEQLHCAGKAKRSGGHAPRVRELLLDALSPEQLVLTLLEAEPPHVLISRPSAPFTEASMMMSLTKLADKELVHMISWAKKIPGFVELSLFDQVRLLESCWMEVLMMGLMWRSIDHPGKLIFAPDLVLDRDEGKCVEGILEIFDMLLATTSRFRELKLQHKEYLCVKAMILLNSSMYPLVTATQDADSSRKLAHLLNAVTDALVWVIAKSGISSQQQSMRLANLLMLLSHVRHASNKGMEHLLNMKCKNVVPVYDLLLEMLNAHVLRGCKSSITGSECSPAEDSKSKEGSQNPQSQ

The nature of assay [10]: qHTS assay to identify small molecule agonists of the androgen receptor (AR) signaling pathway in the presence of an antagonist - cell viability counter screen (AID 1259379).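 Further: MDA-kb2 human breast cancer cells carrying an MMTV luciferase reporter; series mostly up to about 92 µM; nearly all actives have a fitted effect of over 25% in size.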 Put shortly:
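Nilutamide-containing (3.0uM final) MDA-kb2 cultures, 3,000 cells/well, were treated with compounds across 15 concentrations. After 16 hr at 37C with no CO2, cell viability was determined by CellTiter-Fluor fluorescence in the luciferase assay wells.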

Assay [11] in a line: qHTS assay to identify small molecule agonists of the estrogen receptor beta (ER-beta) signaling pathway - cell viability counter screen (AID 1259380). Further: nearly all actives have a fitted effect of over 30% in size. The method, boiled down: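 Steps: plate ER-beta-UAS-bla HEK293T cells, rest 6 hr; add compounds in DMSO; incubate 16 hr at 37C, 5% CO2; add FRET substrate 2 hr; add CellTiter-Glo, wait 30 min at room temperature; read luminescence.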

In assay [12] the target is Estrogen receptor (Homo sapiens) (UniProt P03372). The assay is described as follows: qHTS assay to identify small molecule agonists of the estrogen receptor alpha (ER-alpha) signaling pathway in the presence of an antagonist (AID 1259383; calls by dose curve; further: top concentration of the series differs between compounds; nearly all actives have a fitted effect of over 15% in size). Put shortly:
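Readout was ERE-driven luciferase luminescence in VM7Luc4E2 cells, which express full-length ER-alpha endogenously. Compounds were tested at 15 concentrations for 22hr alongside 10.0nM ICI-182,780 (final concentration).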

Assay [13] in a line: qHTS assay to identify small molecule agonists or antagonists of the thyroid stimulating hormone receptor (TSHR) signaling pathway - wild type cell line counter screen (AID 1259384; calls by dose curve). Put shortly:
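Counter screen in untransfected Hek293: compounds (15-point titration, triplicate) plus phosphodiesterase inhibitor Ro20-1724 added after 18 h plating; 30 min RT. Intracellular cAMP via competitive d2/cryptate immunoassay, 1 h incubation.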

The nature of assay [14]: qHTS assay to identify small molecule agonists of the sonic hedgehog signaling (Shh) pathway - cell viability counter screen (AID 1259366). Further: nearly all actives have a fitted effect of over 50% in size. Put shortly: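 Cytotoxicity counter screen run in the same wells as the Shh reporter assay. NIH/3T3 cells carrying a Gli1 response element–driven luciferase were treated with DMSO-dissolved compounds for 24hr, and live-cell protease activity was measured with CellTiter-Fluor.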

Assay [15] addresses Estrogen receptor beta (Homo sapiens) (UniProt Q92731). Briefly: qHTS assay to identify small molecule antagonists of the estrogen receptor beta (ER-beta) signaling pathway (AID 1259378; active means well fitted inhibition curve with a large enough effect in the signal ratio in the repeat runs, not every such curve was filed as active; the % refers to the signal ratio). Put shortly: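 Antagonist mode: compounds added to beta-lactamase reporter HEK293T ER-beta-UAS cells stimulated with E2 (1nM final), 16 hr at 37C. LiveBLAzer B/G FRET substrate, 2 hours room temperature, fluorescence read-out.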

Assay [16] can be described thus: qHTS assay to identify small molecule antagonists of the estrogen receptor beta (ER-beta) signaling pathway - cell viability counter screen (AID 1259382). Further: series mostly up to about 92 µM; nearly all actives have a fitted effect of over 55% in size. Put shortly: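 Viability is scored by CellTiter-Glo luminescence (30 min, room temperature) in ER-beta-UAS-bla HEK293T wells already read for reporter fluorescence. Compound exposure lasts 16 hr at 37C alongside 1nM 17-beta-estradiol in charcoal-stripped serum medium.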

Assay [17] deals with Estrogen receptor (Homo sapiens) (UniProt P03372). Briefly: qHTS assay to identify small molecule antagonists of the estrogen receptor alpha (ER-alpha) signaling pathway using the BG1 cell line in the presence of 0.1 nM 17-beta-estradiol (AID 1259244). Further: nearly all actives have a fitted effect of over 50% in size. Put shortly:
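Reporter is a stably transfected luciferase under four estrogen responsive elements in VM7Luc4E2 cells expressing native full-length ER-alpha; inhibition of 0.1 nM (final) 17beta-estradiol-driven signal over 22 h is read by luminescence.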

Assay [18] is described as follows: qHTS assay to identify small molecule phospholipidosis (PLD) inducers (AID 1259344; active means well fitted curve in the direction sought with a large enough effect; an effect the other way counts as inactive or inconclusive). The method, boiled down: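 Phospholipid accumulation was scored by imaging: fixed, Hoechst-counterstained HepG2 cells stained with LipidTOX Red after 24 h compound exposure at 37 C. Read-outs were pit count and pit intensity per well or per cell, with amiodarone and DMSO controls.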

Molecules are shown by their SMILES. Values without a mark were called inactive. Results filed as inconclusive are left out. Calls of active or inactive are those of the source. Unless noted, the call rests on the fitted dose curve; in most records, active means well fitted curve in the direction sought with a large enough effect in the repeat runs; inconclusive means weak or mixed curves; inactive means no such curve, though single readings can be large; an effect the other way counts as inactive or inconclusive.

Sequence of Estrogen receptor (Homo sapiens) (P03372 whole entry, looked up): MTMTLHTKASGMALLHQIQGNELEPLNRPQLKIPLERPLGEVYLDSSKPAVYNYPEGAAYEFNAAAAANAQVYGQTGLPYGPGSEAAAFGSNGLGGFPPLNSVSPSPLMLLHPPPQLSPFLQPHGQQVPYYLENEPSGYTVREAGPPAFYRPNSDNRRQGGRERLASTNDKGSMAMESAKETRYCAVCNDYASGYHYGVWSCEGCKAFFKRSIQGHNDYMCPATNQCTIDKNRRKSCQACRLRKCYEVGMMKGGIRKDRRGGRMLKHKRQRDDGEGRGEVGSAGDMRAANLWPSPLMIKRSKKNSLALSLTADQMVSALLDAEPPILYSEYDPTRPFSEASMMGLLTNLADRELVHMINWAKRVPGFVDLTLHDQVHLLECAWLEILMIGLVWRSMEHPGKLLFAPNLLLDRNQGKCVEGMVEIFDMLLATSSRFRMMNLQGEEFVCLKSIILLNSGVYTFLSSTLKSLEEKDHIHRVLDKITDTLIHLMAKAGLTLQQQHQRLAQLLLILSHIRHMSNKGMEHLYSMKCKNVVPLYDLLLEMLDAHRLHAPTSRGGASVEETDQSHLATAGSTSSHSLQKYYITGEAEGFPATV

Regarding `CCCCCCCCCC#N`, the Potency result in assay [1], in [2], in assay [4], in assay [7], in assay [10] and in assay [11] was “inactive” throughout. The Potency entry in [12] was “inactive”. For the same molecule, the outcome in assay [3], in [5], in assay [9] and in assay [13] was inactive. Further, the Potency in assay [6] was 60.8 µM (active); in [8] it was 24.2 µM (active).

Regarding `CCOC(=O)CS`, the Potency result in assay [1], in assay [2], in assay [14], in assay [7] and in [10] was “inactive” in each case. For the same molecule, the outcome in assay [3], in assay [5], in assay [9] and in assay [13] was inactive. Also, the Potency was 25 µM (active) in [4] and 19.9 µM (active) in [8].

As for `CC(=O)Nc1ccc(C)c(Cl)c1`, the Potency result in assay [1], in assay [2], in assay [4], in assay [14], in [6] and in [7] was “inactive” in each case. Also, the Potency entry in assay [8], in [10] and in assay [11] was “inactive” throughout. In addition, the outcome in [3], in assay [5] and in assay [13] was inactive.

Consider `O=C(Cl)c1cccc([N+](=O)[O-])c1`, for which the Potency result in [1], in assay [2], in assay [4], in assay [14], in assay [6] and in assay [8] was “inactive” throughout. For the same molecule, the Potency result in assay [15], in assay [10], in assay [11] and in assay [12] was “inactive” each time. Also, the result in assay [3], in assay [5], in assay [9], in assay [16] and in [13] was inactive.

Turning to `Nc1ccc2ccccc2c1S(=O)(=O)O`, the Potency entry in assay [1], in assay [2], in assay [4], in assay [14], in assay [6] and in assay [8] was “inactive” in each case. Further, the Potency entry in [10] and in [11] was “inactive” throughout. Moreover, the outcome in assay [3], in assay [5] and in [13] was inactive.

In the case of `NS(=O)(=O)c1cc(-c2nn[nH]n2)c(NCc2cccs2)cc1Cl`, the Potency entry in assay [1], in assay [2], in assay [17], in [4], in assay [14] and in assay [6] was “inactive” throughout. In addition, the Potency entry in [7], in assay [8], in assay [10], in [11] and in [12] was “inactive” in each case. Also, the molecule was called inactive in assay [18], in assay [5], in [9], in [16] and in [13].

As to `O=C1CCC(C2CCCCC2)CC1`, the Potency in [1] is 27.5 µM (active). Also, the Potency result in assay [2], in [4], in assay [14], in assay [7], in assay [8] and in [15] was “inactive” each time. Also, the Potency result in [10] and in assay [11] was “inactive” throughout. Moreover, the outcome in [3], in assay [5], in assay [9], in assay [16] and in assay [13] was inactive.
